In PubChem BioAssay (NCI):
The panel holds about 83,000 compounds, 20% with a hit somewhere; the sample as a whole holds those more often.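 48-hour exposure, single concentration, 96-well plates; percent growth endpoint where 0 means no net growth. Active: below 10.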 Unmarked numbers belong to inactive results. The source made the active and inactive calls.

tested on: M14 melanoma; test: NCI-60 one-dose screen, 48 h (100 = growth as untreated, 0 = no growth, -100 = all killed); conditions: 10 µM unless noted

| Compound | growth |
| --- | --- |
| O=C(CSc1nccc(=O)[nH]1)Nc1ccc(-c2nc3ccccc3[nH]2)cc1 | 110% |
| N[C@@H](Cc1cn(-c2ccnc3ccccc23)nn1)C(=O)O | 108% |
| CCOC(=O)c1c(Nc2ccccc2)nn2c(N)c(C#N)c(-c3ccc(F)cc3)nc12 | 91.2% |
| O=C(N/N=C/c1ccc([N+](=O)[O-])o1)c1[nH]c2ccc(Br)cc2c1-c1ccccc1 | -35.4% (active) |
| CN(C)CCCNc1c2ccc(Cl)cc2nc2c1oc1ccc(Cl)cc12 | -75.6% (active) |
| Cc1c(NC(=O)CSc2nc3sc4c(c3c(=O)n2-c2ccc(Cl)cc2)CCCC4)c(=O)n(-c2ccccc2)n1C | 95.2% |
| CC(C)(C)Nc1nc2c(OCCc3ccccc3)cccn2c1-c1ccc(Cl)cc1 | 26.8% |
| CN(C)CCCNc1c2ccc(Cl)cc2nc2c1oc1ccccc12 | 15.5% |
| COc1ccccc1C(=O)CSc1nc(Nc2ccc(S(N)(=O)=O)cc2)c2ccccc2n1 | 94.1% |
| COc1ccccc1/C=C/C=N/NC1=NC2C(S1)N(C)C(=O)N2C (centres undefined) | 19% |
| COc1cccc(N2CCN(c3ncnc4c3[nH]c3ccc(F)cc34)C[C@@H]2C)c1 | -84.7% (active) |
| O=C(CSc1nnc(-c2ccc3nc(-c4ccc(Cl)cc4)[nH]c3c2)o1)Nc1ccc(C(=O)/C=C/c2ccc(Cl)cc2)cc1 | 102% |
| Cc1nc2cnc(N)c(C#Cc3cncc(C(=O)Nc4ccc(Cl)c(C(F)(F)F)c4)c3)c2nc1C | 29.9% |
| Cc1ccc(C(=O)Nc2cccc(C(F)(F)F)c2)cc1Nc1nc(-c2cnccn2)nc2c1cnn2C | 15.7% |
